This note sets out measurements from ChEMBL document CHEMBL4808148, “HDAC6 screening dataset using tau-based substrate in an enzymatic assay yields selective inhibitors and activators” (2021).

About 390 (7%) of roughly 5,600 compounds showed an effect of 50% or more. Only a selection was taken, and strong results are over-represented in it overall.

For the assay, the target named is T1, Protein deacetylase HDAC6 (Homo sapiens) (UniProt Q9UBN7).
T1 sequence (whole entry): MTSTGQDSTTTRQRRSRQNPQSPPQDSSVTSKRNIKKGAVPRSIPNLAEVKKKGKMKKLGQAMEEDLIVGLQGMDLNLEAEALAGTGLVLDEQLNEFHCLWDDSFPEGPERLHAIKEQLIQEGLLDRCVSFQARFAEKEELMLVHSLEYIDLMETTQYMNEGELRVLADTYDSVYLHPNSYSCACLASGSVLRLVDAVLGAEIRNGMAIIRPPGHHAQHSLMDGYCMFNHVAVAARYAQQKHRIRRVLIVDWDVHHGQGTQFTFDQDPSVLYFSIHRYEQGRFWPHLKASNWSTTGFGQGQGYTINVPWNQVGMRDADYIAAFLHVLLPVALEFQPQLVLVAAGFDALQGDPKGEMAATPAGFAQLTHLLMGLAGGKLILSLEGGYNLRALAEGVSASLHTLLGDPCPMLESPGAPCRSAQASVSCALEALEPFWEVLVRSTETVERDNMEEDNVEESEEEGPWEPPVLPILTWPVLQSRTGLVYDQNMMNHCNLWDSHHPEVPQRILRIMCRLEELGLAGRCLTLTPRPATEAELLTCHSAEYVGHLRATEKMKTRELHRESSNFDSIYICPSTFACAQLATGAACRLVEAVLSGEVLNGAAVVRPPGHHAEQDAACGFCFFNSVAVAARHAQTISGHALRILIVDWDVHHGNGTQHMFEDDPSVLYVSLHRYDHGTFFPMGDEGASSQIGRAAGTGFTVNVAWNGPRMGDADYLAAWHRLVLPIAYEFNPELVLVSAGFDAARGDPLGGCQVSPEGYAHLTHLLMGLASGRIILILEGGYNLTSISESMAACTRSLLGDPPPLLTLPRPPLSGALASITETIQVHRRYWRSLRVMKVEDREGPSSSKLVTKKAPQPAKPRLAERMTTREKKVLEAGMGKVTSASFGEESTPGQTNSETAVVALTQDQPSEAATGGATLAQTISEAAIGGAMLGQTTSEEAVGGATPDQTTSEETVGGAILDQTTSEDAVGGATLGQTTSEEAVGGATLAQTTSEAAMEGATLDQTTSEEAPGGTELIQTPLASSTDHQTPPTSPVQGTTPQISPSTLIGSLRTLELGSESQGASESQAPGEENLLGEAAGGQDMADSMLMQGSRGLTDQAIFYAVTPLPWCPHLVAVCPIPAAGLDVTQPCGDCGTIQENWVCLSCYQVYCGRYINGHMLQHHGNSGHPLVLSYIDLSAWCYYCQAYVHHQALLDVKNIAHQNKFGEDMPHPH
As to conditions: at 10 µM.
Usually inhibition stands for the change of the read-out against control, counted positive when it falls. Take `Oc1cc(O)cc(/C=C/c2ccc(O)c(O)c2)c1`: the inhibition amounted to 85.2%. In the case of `CC1(C)Oc2ccc(C#N)cc2[C@@H](N2CCCC2=O)[C@@H]1O`, the inhibition amounted to -9.16%. Under `Nc1nc(N)c(N=O)c(OCC2CCCCC2)n1` stands 81.8%; under `C/C=C(/C(=C/C)c1ccc(O)cc1)c1ccc(O)cc1`, 0.77%; under `O=C(O)CCc1cc(I)c(Oc2ccc(O)cc2)c(I)c1`, -9.91%. Consider `O=[N+]([O-])c1cnc(Sc2nnc(O)n2-c2ccc3c(c2)OCCO3)s1`, for which the inhibition came to 11.2%. Turning to `O=C(CCNNC(=O)c1ccncc1)NCc1ccccc1`, the inhibition was -0.28%. The figure for `NC(=O)Nc1cc(-c2cccc(F)c2)sc1C(=O)N[C@H]1CCCNC1` is 8.78%; for `CC(=O)/N=c1/[nH]c(C)c(-c2ccc(Cl)c(S(=O)(=O)NCCO)c2)s1` it is 23.4%. With `O=[N+]([O-])c1ccc2c(c1)S(=O)(=O)C=C2`, the inhibition was 20.7%.

Regarding `N[C@H]1C[C@@H]1c1ccc(-c2cccc(O)c2)cc1`, the inhibition came to 77.4%. Consider `Cc1c(Cl)cccc1Nc1ccccc1C(=O)O`, for which the inhibition amounted to 32.3%.

As to `O=P(O)(O)OC[C@H]1OC(O)(COP(=O)(O)O)[C@@H](O)[C@@H]1O` (some centres undefined), the inhibition was 8.76%. Turning to `CN[C@@H]1CCc2[nH]c3ccc(C(N)=O)cc3c2C1`, the inhibition was 9.03%.

For `CN1c2ccccc2C(=O)N2CCc3c([nH]c4ccccc34)C21` (centres undefined), the inhibition is 36.3%. For `NC(=O)Nc1sc(-c2ccc(F)cc2)cc1C(N)=O`, the inhibition is 81.4%. Consider `O=S(=O)(O)c1ccc2[nH]c(-c3ccccc3)nc2c1`, for which the inhibition came to 84.1%. For the compound `O=C(CN1CCN(C(=O)c2ccco2)CC1)Nc1cc(C(F)(F)F)ccc1Cl`, the inhibition is 18.3%.

As for `FC(F)(F)c1cc(NC(=S)Nc2ccc(Br)cc2-c2nnn[nH]2)cc(C(F)(F)F)c1`, the inhibition was determined as 74.5%. On to `Cc1cccc(Nc2nc(-c3ccncc3)cs2)c1`, for which the inhibition stood at 91.1%. Turning to `COc1ccc2[nH]c(-c3ccccc3)c(CCNC(C)=O)c2c1`, the inhibition amounted to 9.99%.

Consider `CCCCOCCOc1nc(-c2ccc(C(=O)O)c(F)c2)sc1C`, for which the inhibition stood at 3.39%.

Regarding `CC1(C)N=C(N)N=C(N)N1OCCCOc1cc(Cl)c(Cl)cc1Cl`, the inhibition came out at 12%. In the case of `O=C(O)CCN(O)C(=O)CCCCCCCCC1CC1`, the inhibition came to 37.2%. Turning to `O=C(N/N=C/c1ccc([N+](=O)[O-])o1)c1ccc(O)cc1`, the inhibition amounted to 18.8%. The figure for `O=C1Cc2c([nH]c3ccc(Br)cc23)-c2ccccc2N1` is 89.3%; for `COc1ccccc1C(=O)Nc1cccc(NC(=O)c2cccc(C)c2)c1` it is 63.7%; for `CN(C)CCOC(=O)COc1ccc(Cl)cc1` it is 1.19%.

With `O=C(Nc1ccc2[nH]ccc2c1)c1ccccc1`, the inhibition stood at 89.7%. For the compound `CC[N+](CC)(CC)CCC(O)(c1ccccc1)C1CCCCC1` (centres undefined), the inhibition was 43.5%.

Turning to `CC(=O)N[C@@H](CSC/C=C(\C)CC/C=C(\C)CCC=C(C)C)C(=O)O`, the inhibition turned out to be 19.5%. Under `Nc1nnc(Sc2ncc([N+](=O)[O-])s2)s1` stands 34.9%; under `C[C@@H](NCc1cc(Br)cc2nc(O)c(O)nc12)P(=O)(O)O`, 7.12%.

In the case of `N#Cc1cc(F)cc(-c2nc(-c3ccc(F)cn3)no2)c1`, the inhibition is 83.6%. As for `O=c1ccc2cc3ccoc3cc2o1`, the inhibition is 17.5%. In the case of `C=C1/C(=C\C=C2/CCC[C@]3(C)[C@@H]([C@H](C)CCCC(C)C)CC[C@@H]23)C[C@@H](O)C[C@@H]1O`, the inhibition was -2.44%. In the case of `CCCCC(=O)NCCc1c(Cc2ccccc2)[nH]c2ccccc12`, the inhibition came to -8.08%. Consider `Cc1c(Cn2c(C)nc3c(C(=O)O)cc(N4CCOCC4)cc32)cccc1C(F)(F)F`, for which the inhibition is 13.4%. Under `CCCc1c(OCCCCc2nnn[nH]2)ccc(C(C)=O)c1O` stands 4.66%. For `Oc1ccc(Nc2nc(-c3ccc(Cl)cc3)cs2)cc1`, the inhibition came out at 20.2%.

On to `OCCNCCCOc1cccc(Cl)c1Cl`, for which the inhibition stood at 15.6%. Under `N[C@@]1(C(=O)O)CC[C@H]2[C@H](C(=O)O)[C@H]21` stands 5.51%. Consider `CN1C(=O)C(F)=C[C@]2(C)[C@H]3CC[C@]4(C)[C@@H](C(=O)NCc5nc6cccnc6[nH]5)CC[C@H]4[C@@H]3CC[C@@H]12`, for which the inhibition is -0.34%. Under `Cc1c(Nc2ncccc2C(=O)O)cccc1C(F)(F)F` stands 89.7%; under `CN(C(=O)C(Cl)Cl)c1ccc(OC(=O)c2ccco2)cc1`, 5.17%. Under `CCCn1c(=O)c2nc(C34CC5CC(CC3C5)C4)[nH]c2n(CCC)c1=O` stands 2.81%; under `O=c1ncn2nc(Sc3ccc(F)cc3F)ccc2c1-c1c(Cl)cccc1Cl`, 36.3%; under `O=C(c1cccc(Br)c1)N1CCC(N2CCCC2)CC1`, 1.11%. Turning to `Nc1nc(O)c2c(n1)NCC(CNc1ccc(C(=O)N[C@@H](CCC(=O)O)C(=O)O)cc1)N2` (some centres undefined), the inhibition was -7.59%. Take `NC(=O)C1=CN([C@@H]2O[C@H](COP(=O)(O)OP(=O)(O)OC[C@H]3O[C@@H](n4cnc5c(N)ncnc54)[C@H](OP(=O)(O)O)[C@@H]3O)[C@@H](O)[C@H]2O)C=CC1`: the inhibition amounted to 28.1%. Take `CNC(=O)c1ccc2cc(C3(O)CCn4cncc43)ccc2c1` (centres undefined): the inhibition is 25.9%. Turning to `c1ccc2cc(C3=NCCN3)ncc2c1`, the inhibition worked out at 3.66%. The figure for `C#Cc1c[nH]c(=O)[nH]c1=O` is -6.92%. Under `CCOC(=O)c1ccc(N2NC(=O)/C(=C/c3ccc([N+](=O)[O-])o3)C2=O)cc1` stands 66.9%; under `COCC(O)Cn1ccnc1[N+](=O)[O-]` (centres undefined), 2.38%; under `CCCCC1(COC(=O)CCC(=O)O)C(=O)N(c2ccccc2)N(c2ccccc2)C1=O`, 37.6%.

Consider `OCCOCCN1CCN(C(c2ccccc2)c2ccc(Cl)cc2)CC1` (centres undefined), for which the inhibition amounted to 89.5%. Consider `CC#CC(=O)N1CCC[C@H]1c1nc(-c2ccc(C(=O)Nc3ccccn3)cc2)c2c(N)nccn12`, for which the inhibition was determined as 10.6%. Under `OC[C@H]1O[C@@H]2O[C@H]3[C@H](O)[C@@H](O)[C@@H](O[C@H]4[C@H](O)[C@@H](O)[C@@H](O[C@H]5[C@H](O)[C@@H](O)[C@@H](O[C@H]6[C@H](O)[C@@H](O)[C@@H](O[C@H]7[C@H](O)[C@@H](O)[C@@H](O[C@H]8[C@H](O)[C@@H](O)[C@@H](O[C@H]1[C@H](O)[C@H]2O)O[C@@H]8CO)O[C@@H]7CO)O[C@@H]6CO)O[C@@H]5CO)O[C@@H]4CO)O[C@@H]3CO` stands -4.02%; under `CNc1cc2[nH]c(=O)n(-c3ccc(NC(=O)NS(=O)(=O)c4ccc(Cl)s4)cc3)c(=O)c2cc1F`, 32.7%. With `N=C(N)S/C=C\C(=O)O`, the inhibition turned out to be 6.84%.

For the compound `O=C(O)C(O)Cc1ccc(O)c(O)c1` (centres undefined), the inhibition turned out to be 15.4%. With `CC(C)c1ccc2c(c1)CC[C@H]1[C@](C)(CN)CCC[C@]21C`, the inhibition came to 10.1%.

Turning to `NS(=O)(=O)c1ccc(S(=O)(=O)Nc2cccc3c(Cl)c[nH]c23)cc1`, the inhibition was -6.04%.
